{"source": "PubChem BioAssay (EPA / NIEHS)", "note": "Inconclusive results are not listed. The source made the active and inactive calls. Rule for the calls, unless noted: active = hit-call score of the fitted dose curve at least 0.9, where 1 is the maximum; inactive = score below 0.9."}
{"test": "CCTE_Simmons_MITO_basal_resp_rate: CCTE's HepG2 Seahorse XF Respirometric Screening Assay at Basal Respiratory State, Simmons Lab (AID 2284001)", "conditions": "actives raise or lower the signal", "in_short": "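Basal-phase OCR of HepG2 cells on a Seahorse XF96, analysed by bidirectional fit relative to DMSO vehicle; chemicals at 7 concentrations, 125 nM–100 uM final; three biological replicates; fenpyroximate and 2,4-dinitrophenol positive controls.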"}
{"smiles": "CN[C@H]1CC[C@@H](c2ccc(Cl)c(Cl)c2)c2ccc(S(N)(=O)=O)cc21", "AC50": "25.6 µM (active)"}
{"smiles": "CCCCC(CC)COC(=O)CC(C(=O)OCC(CC)CCCC)S(=O)(=O)O", "note": "(stereo unspecified)", "outcome": "inactive"}
{"smiles": "CC(C)(C)c1cc(O)c(C(C)(C)C)cc1O", "AC50": "18.3 µM (active)"}
{"test": "CCTE_Simmons_MITO_max_resp_rate: CCTE's HepG2 Seahorse XF Respirometric Screening Assay at Maximal Respiratory State [uncoupled], Simmons Lab (AID 2284002)", "conditions": "actives raise or lower the signal", "in_short": "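HepG2 oxygen consumption measured on Seahorse XF after FCCP uncoupling, following test compound injection; 7 concentrations from 125 nM to 100 uM final. Readings every 6 min over 72 min, three biological replicates; bidirectional fit versus DMSO.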"}
{"smiles": "CN[C@H]1CC[C@@H](c2ccc(Cl)c(Cl)c2)c2ccc(S(N)(=O)=O)cc21", "outcome": "inactive"}
{"smiles": "COc1ccc(S(=O)(=O)N2C(=O)[C@@](c3ccccc3OC)(N3C[C@H](O)C[C@H]3C(=O)N(C)C)c3cc(Cl)ccc32)c(OC)c1", "outcome": "inactive"}
{"smiles": "CCCCC(CC)COC(=O)CC(C(=O)OCC(CC)CCCC)S(=O)(=O)O", "note": "(stereo unspecified)", "AC50": "85.2 µM (active)"}
{"smiles": "CC(C)(C)c1cc(O)c(C(C)(C)C)cc1O", "AC50": "36.7 µM (active)"}
{"test": "CCTE_Simmons_MITO_inhib_resp_rate: CCTE's HepG2 Seahorse XF Respirometric Screening Assay at Inhibited Respiratory State [full ETC block], Simmons Lab (AID 2284006)", "conditions": "actives raise or lower the signal", "in_short": "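Test chemicals at seven final concentrations (125 nM–100 uM) in three biological replicates, with DMSO as vehicle. HepG2 oxygen consumption was then tracked on a Seahorse XF96 for 72 min through FCCP and rotenone/antimycin A phases, with the inhibited-phase rate as the endpoint.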"}
{"smiles": "CN[C@H]1CC[C@@H](c2ccc(Cl)c(Cl)c2)c2ccc(S(N)(=O)=O)cc21", "outcome": "inactive"}
{"smiles": "COc1ccc(S(=O)(=O)N2C(=O)[C@@](c3ccccc3OC)(N3C[C@H](O)C[C@H]3C(=O)N(C)C)c3cc(Cl)ccc32)c(OC)c1", "outcome": "inactive"}
{"smiles": "CCCCC(CC)COC(=O)CC(C(=O)OCC(CC)CCCC)S(=O)(=O)O", "note": "(stereo unspecified)", "outcome": "inactive"}
{"smiles": "CC(C)(C)c1cc(O)c(C(C)(C)C)cc1O", "outcome": "inactive"}
{"test": "CCTE_Simmons_MITO_viability: CellTiter-Glo Viability Assessment for CCTE's HepG2 Seahorse XF Respirometric Screening Assay [post-hoc], Simmons Lab (AID 2284007; active = hit-call score of the fitted dose curve at least 0.9, where 1 is the maximum;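 for AC50: cells exposed to chemical for 90 min before the ATP read; actives lower ATP signal relative to DMSO baseline meaning reduced viability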)", "conditions": "not given", "in_short": "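Post-hoc viability check on the HepG2 respirometry plates: luciferase-based ATP signal measured once, after 90 min compound exposure spanning 125 nM–100 uM final. Activity was referenced to DMSO as baseline.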"}
{"smiles": "CN[C@H]1CC[C@@H](c2ccc(Cl)c(Cl)c2)c2ccc(S(N)(=O)=O)cc21", "outcome": "inactive"}
{"smiles": "CCCCC(CC)COC(=O)CC(C(=O)OCC(CC)CCCC)S(=O)(=O)O", "note": "(stereo unspecified)", "AC50": "56.1 µM (active)"}
{"smiles": "CC(C)(C)c1cc(O)c(C(C)(C)C)cc1O", "outcome": "inactive"}
{"test": "CCTE_Shafer_MEA_acute_spike_number: CCTE's Neural Acute Assay for Total Number of Spikes, Shafer Lab (AID 2284008);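 for AC50: curve fitted for decrease in spike count so AC50 reflects inhibitors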", "conditions": "not given", "in_short": "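Rat primary cortical neurons on 48-well MEA plates, DIV 13 or 15, at 37 C. 40 min baseline then 40 min with compound (0.03-40 uM); spikes detected at 8x rms noise, expressed as percent change from baseline.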"}
{"smiles": "CN[C@H]1CC[C@@H](c2ccc(Cl)c(Cl)c2)c2ccc(S(N)(=O)=O)cc21", "outcome": "inactive"}
{"smiles": "COc1ccc(S(=O)(=O)N2C(=O)[C@@](c3ccccc3OC)(N3C[C@H](O)C[C@H]3C(=O)N(C)C)c3cc(Cl)ccc32)c(OC)c1", "AC50": "31.8 µM (active)"}
{"smiles": "Cc1ccc(C)c(O)c1C", "outcome": "inactive"}
{"smiles": "CCCc1cc(=O)[nH]c(=S)[nH]1", "outcome": "inactive"}
{"smiles": "Nc1nc(N)c2nc(CNc3ccc(C(=O)N[C@@H](CCC(=O)O)C(=O)O)cc3)cnc2n1", "outcome": "inactive"}
{"smiles": "CC(C)(C)c1cc(O)c(C(C)(C)C)cc1O", "AC50": "25.9 µM (active)"}
{"smiles": "CCOC(=O)C(C)(C)Oc1ccc(Cl)cc1", "outcome": "inactive"}
